In the library only some 1.2% were active in any assay of this set; here they are far more common.
TcdB inh: TcdB glycohydrolase inhibitors, primary screen, biochemical, single point, plate reader | Toxin B (Clostridioides difficile), P18177 | TcdB glycohydrolase enzymatic assay | inhibition, % at 9.99 µM | 0.24% of 350,000 active | AID 652162, 2013; in the data active = inhibition above about 10%
Yp Topo-I inh: Yersinia pestis topoisomerase I inhibitors, primary screen, biochemical, cleavage product accumulation, plate reader, single point; DNA topoisomerase I (Yersinia pestis CO92); Y. pestis Topo-I cleavage product accumulation; activity, % at 10 µM; 0.064% of 360,000 active; in the data active = activity above about 50%, passing the limit was not always enough
BioA inh: M. tuberculosis BioA enzyme inhibitors, primary screen, biochemical, plate reader, single point, HTS; 7,8-diaminopelargonic acid synthase BioA (Mycobacterium tuberculosis); purified M. tuberculosis BioA enzyme; inhibition, % at 9.99 µM; 0.096% of 360,000 active; AID 602481, 2012; in the data active = inhibition above about 40%
PrP UTR inh: inhibition of PrP 5' UTR reporter expression; AID 488862, 2010; inhibition, % (no concentration beside the values); cell-based PrP 5' UTR mRNA reporter, plate reader; 0.35% of 340,000 active; in the data active = inhibition above about 52%
FadD28 binding: inhibitors of FadD28 bisubstrate probe binding, primary screen, biochemical, fluorescence polarization, single point. Mycobacterium tuberculosis FadD28 fatty-acid-AMP ligase. inhibition, % at 12.5 µM. 0.22% of 360,000 active. AID 588549, 2011; in the data active = inhibition above about 8.5%, passing the limit was not always enough
PfHsp40 yeast: rescue of yeast from PfHsp40 toxicity, primary screen, S. cerevisiae, ATP luminescence; growth rescue, % at 12.5 µM; S. cerevisiae expressing PfHsp40, growth rescue; 0.68% of 340,000 active; in the data active = growth rescue above about 28%, passing the limit was not always enough;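 also: yeast W303a lacking pdr1 and pdr3 grown in galactose medium; growth measured after three days at 30 °C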
PrP 5UTR single: prion 5' UTR mRNA inhibition, cherry-pick retest | shares compounds with PrP UTR inh | cell-based prion protein 5' UTR reporter, plate reader | inhibition, % at 2.5 µM | 48% of 1,100 active; in the data active = inhibition above about 54%
Of the large screens only hits and unclear results are named; the others gave an inactive call (follow-up assays come after a bar, where shown).

CCN(CC)CCNC(=S)NC(=O)c1cn(-c2ccccc2)nc1-c1ccc(OC)cc1	PrP UTR inh 67 (no result: BioA inh) | PrP 5UTR single inactive
CC1CCOC(=O)C=CC=CC(=O)OC2CC3OC4C5OC5(C)C(O)CC4(COC(=O)C1O)C2(C)C31CO1 (stereo not given)	PrP UTR inh 82 (no result: BioA inh, PfHsp40 yeast) | PrP 5UTR single 92
CC1=C([N+](=O)[O-])C(c2cccc(Br)c2)C2=C(N1)c1ccccc1C2=O (stereo not given)	PrP UTR inh 54 (no result: TcdB inh) | PrP 5UTR single 71
O=C(NCc1ccccc1F)c1ccc2c(c1)OCO2	none (no result: TcdB inh)
COC(=O)c1cn(C[C@H](Cc2ccccc2)NC(=O)c2ccccc2)nn1	none (no result: Yp Topo-I inh, BioA inh, PrP UTR inh, FadD28 binding, PfHsp40 yeast)
COc1ccc(-c2ccc3c(c2)O[C@@H](CN(C)Cc2ccccc2C(=O)O)[C@H](C)CN([C@@H](C)CO)S3(=O)=O)cc1	none (no result: Yp Topo-I inh, PrP UTR inh, FadD28 binding, PfHsp40 yeast)
O=C(CSCc1nc2ccccc2[nH]1)Nc1ccccc1	PrP UTR inh 78 (no result: TcdB inh) | PrP 5UTR single inactive
CC(/C=N/n1c(-c2ccc(C)cc2)n[nH]c1=S)=C\c1ccco1	none (no result: TcdB inh, BioA inh)
CC(O)C1C=CC=CC(=O)OC2CC3OC4C5OC5(C)C(O)CC4(COC(=O)C(O)C(C)CCO1)C2(C)C31CO1 (stereo not given)	PrP UTR inh 70 (no result: BioA inh, PfHsp40 yeast) | PrP 5UTR single 83
Oc1ccccc1-c1n[nH]c(-c2ccccc2O)n1	PrP UTR inh 69 (no result: BioA inh) | PrP 5UTR single inactive
Nc1cc(C(Cl)=C(Cl)Cl)c(S(N)(=O)=O)cc1S(N)(=O)=O	PrP UTR inh 64 | PrP 5UTR single inactive
Cc1cccc(NC(=O)CN2C(=O)S/C(=C\c3ccccn3)C2=O)c1	none (no result: BioA inh)
CCCN1C[C@H](C)[C@H](OC)CN(C)C(=O)c2ccc(NC(=O)c3ccc(F)cc3)cc2OC[C@@H]1C	none (no result: TcdB inh, Yp Topo-I inh, PrP UTR inh, FadD28 binding, PfHsp40 yeast)
Cc1ccc(-c2cc(C(=O)N/N=C/c3c(C)nn(-c4ccccc4)c3C)[nH]n2)cc1	PrP UTR inh 70 (no result: TcdB inh) | PrP 5UTR single 88
C[C@@H]1CN([C@@H](C)CO)C(=O)c2cc(C#CC3CCCCC3)cnc2O[C@H]1CN(C)C(=O)C1CCCCC1	none (no result: Yp Topo-I inh, PrP UTR inh, FadD28 binding, PfHsp40 yeast)
CCN(CC)C(=S)Nc1ccc(OC)cc1	PrP UTR inh 55 (no result: TcdB inh, BioA inh) | PrP 5UTR single inactive
CC1=CC2OC3CC4OC(=O)C=CC=CC(C(C)O)OCC(O)C5(C)OC5C(=O)OCC2(CC1O)C4(C)C31CO1 (stereo not given)	PrP UTR inh 94 (no result: BioA inh, PfHsp40 yeast) | PrP 5UTR single 93
CCC(=O)N1CC2(C1)CN(C(=O)Nc1ccccc1F)[C@H](CO)c1c2c2ccc(OC)cc2n1C	none (no result: Yp Topo-I inh, BioA inh, PrP UTR inh, FadD28 binding, PfHsp40 yeast)
CCN(CC)c1ccc(C(=O)O)cc1	none (no result: BioA inh)
Cc1ccc(S(=O)(=O)N2[C@@H](c3cccc(Cl)c3)C(C(=O)O)=CC[C@H]2c2cccc(C)c2)cc1	FadD28 binding inconclusive
CC(=O)N/C(=C\c1ccccc1)C(=O)OCc1ccccc1	PrP UTR inh 72 | PrP 5UTR single inactive
C[C@H]1O[C@@H](n2cc(F)c(=O)[nH]c2=O)[C@H](O)[C@@H]1O	none
CC1CCC/C=C/C2CC(O)CC2C(O)/C=C/C(=O)O1 (stereo not given)	PrP UTR inh 83 (no result: TcdB inh) | PrP 5UTR single 88
CCN1C/C(=C\c2cccc([N+](=O)[O-])c2)C(=O)/C(=C/c2cccc([N+](=O)[O-])c2)C1	PrP UTR inh 63 | PrP 5UTR single 61
COc1ccc(NC(=O)N(C)C[C@H]2Oc3ccc(NC(=O)CCC(F)(F)F)cc3CC(=O)N([C@@H](C)CO)C[C@H]2C)cc1	none (no result: Yp Topo-I inh, PrP UTR inh, FadD28 binding, PfHsp40 yeast)
CCCNC(=O)Nc1ccc2c(c1)OC[C@@H](C)N(Cc1ccc(-c3ccccn3)cc1)C[C@@H](C)[C@@H](OC)CN(C)C2=O	none (no result: Yp Topo-I inh, PrP UTR inh, FadD28 binding, PfHsp40 yeast)
O=C(NCC[C@H]1CC[C@H](NS(=O)(=O)c2ccc(Oc3ccccc3)cc2)[C@@H](CO)O1)C1CC1	none (no result: Yp Topo-I inh, PrP UTR inh, FadD28 binding, PfHsp40 yeast)
C[C@H](CO)N1C[C@H](C)[C@H](CN(C)C(=O)Nc2ccc(F)cc2)Oc2ccc(NS(C)(=O)=O)cc2CC1=O	none (no result: Yp Topo-I inh, PrP UTR inh, FadD28 binding, PfHsp40 yeast)
COc1ccc(CNC(=O)CSc2nc(-c3ccccc3)cc(-c3cccs3)c2C#N)cc1	none (no result: TcdB inh)
